Data reported in the supplement of paper PMC12808144.

Columns and labels:
Mel-DCC-11 = experiment: cell viability relative to DMSO control (fraction of DMSO control); higher = less cytotoxic, active = 0.5 or less; conditions: 1 µM; 120 h
Procedure, shortened: (§1)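 For 120 h, duplicate wells of 384-well plates held 1 µM of each of 315 approved anti-cancer drugs (TargetMol), spotted acoustically before cells were added in 40 µl per well. Immortalized NHEM-hTERT melanocytes were seeded at 2500/well, and patient-derived Mel-DCC-11 plus its resistant subline Mel-DCC-11-R at 1500/well. The subline was run both without and with 8 µM of its selecting drug, and ATPlite 1step luminescence was read. Viability was normalised to vehicle-treated wells and averaged over the two replicates.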

NHEM-hTERT = experiment: as above; conditions: 1 µM; 120 h
Procedure, shortened: as §1

Mel-DCC-11-R = experiment: cell viability relative to DMSO control (fraction of DMSO control); higher = less cytotoxic, active = 0.8 or less; conditions: 1 µM, 120 h
Procedure, shortened: as §1

Measured: cell viability

O=C(CCBr)N1CCN(C(=O)CCBr)CC1 [Pipobroman]
inactive: Mel-DCC-11 0.709 | NHEM-hTERT 0.902 | Mel-DCC-11-R; vemurafenib co-treatment 0 µM 0.832 | Mel-DCC-11-R; vemurafenib co-treatment 8 µM 0.897

CCc1c2c(nc3ccc(OC(=O)N4CCC(N5CCCCC5)CC4)cc13)-c1cc3c(c(=O)n1C2)COC(=O)[C@]3(O)CC.Cl.O.O.O [Irinotecan hydrochloride trihydrate]
inactive: Mel-DCC-11 1.11 | NHEM-hTERT 0.875 | Mel-DCC-11-R; vemurafenib co-treatment 0 µM 1.32 | Mel-DCC-11-R; vemurafenib co-treatment 8 µM 0.937

COc1ccc(/C=C\c2cc(OC)c(OC)c(OC)c2)cc1OP(=O)([O-])[O-].[Na+].[Na+] [Fosbretabulin Disodium]
inactive: Mel-DCC-11 0.599 | NHEM-hTERT 0.64
active: Mel-DCC-11-R; vemurafenib co-treatment 0 µM 0.57 | Mel-DCC-11-R; vemurafenib co-treatment 8 µM 0.421

CCNC(=O)[C@@H]1CCCN1C(=O)[C@H](CCCN=C(N)N)NC(=O)[C@H](CC(C)C)NC(=O)[C@@H](CC(C)C)NC(=O)[C@H](Cc1ccc(O)cc1)NC(=O)[C@H](CO)NC(=O)[C@H](Cc1c[nH]c2ccccc12)NC(=O)[C@H](Cc1cnc[nH]1)NC(=O)[C@@H]1CCC(=O)N1 [Leuprorelin Acetate]
inactive: Mel-DCC-11 0.683 | NHEM-hTERT 0.879 | Mel-DCC-11-R; vemurafenib co-treatment 0 µM 0.854 | Mel-DCC-11-R; vemurafenib co-treatment 8 µM 0.919

N#Cc1ccc(C(c2ccc(C#N)cc2)n2cncn2)cc1 [Letrozole]
inactive: Mel-DCC-11 1.01 | NHEM-hTERT 1.03 | Mel-DCC-11-R; vemurafenib co-treatment 0 µM 1.08 | Mel-DCC-11-R; vemurafenib co-treatment 8 µM 1.06

CC1CCC(C(C)C)C(O)C1 (racemic) [DL-Menthol]
inactive: Mel-DCC-11 1.2 | NHEM-hTERT 0.973 | Mel-DCC-11-R; vemurafenib co-treatment 0 µM 1.07 | Mel-DCC-11-R; vemurafenib co-treatment 8 µM 1.08
